# Source: the supplement of paper PMC6555819
# Legend:
# Assay in all cases: PBM binding z-score (relative to random genomic background probes); higher = stronger binding; sequences stand for … in GC…GCGATTGACAGCGTAGAATGAAGG
# [1] = test system: FXR:RXRa (NR concentration 270 nM, RXRa partner concentration 90 nM)
# Summary of the method: (§1)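 Binding z-scores were set against random background probes. The data came from custom Agilent 4×180K protein-binding microarrays carrying double-stranded probes with 34-nt variable regions, incubated 1 h with ligand-free nuclear receptor dimers. Partner-specific antibodies detected binding, and scanned fluorescence was regression-normalized.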
# [2] = test system: LXRa:RXRa (NR concentration 270 nM, RXRa partner concentration 90 nM)
# Summary of the method: as §1
# [3] = test system: LXRa homodimer (NR concentration 270 nM)
# Summary of the method: as §1
# [4] = test system: LXRb:RXRa (NR concentration 270 nM, RXRa partner concentration 90 nM)
# Summary of the method: as §1
# [5] = test system: LXRb homodimer (NR concentration 270 nM)
# Summary of the method: as §1
# [6] = test system: PPARa:RXRa (NR concentration 270 nM, RXRa partner concentration 90 nM)
# Summary of the method: as §1
# [7] = test system: PPARg:RXRa (NR concentration 180 nM, RXRa partner concentration 90 nM)
# Summary of the method: as §1
# [8] = test system: PPARg:RXRa 270nM:90nM, anti-RXR (NR concentration 270 nM, RXRa partner concentration 90 nM)
# Summary of the method: as §1
# [9] = test system: PPARg:RXRa 30nM:10nM, anti-RXR (NR concentration 30 nM, RXRa partner concentration 10 nM)
# Summary of the method: as §1
# [10] = test system: PPARg:RXRa 90nM:30nM, anti-RXR (NR concentration 90 nM, RXRa partner concentration 30 nM)
# Summary of the method: as §1
Sequence,PBM binding z-score [1],PBM binding z-score [2],PBM binding z-score [3],PBM binding z-score [4],PBM binding z-score [5],PBM binding z-score [6],PBM binding z-score [7],PBM binding z-score [8],PBM binding z-score [9],PBM binding z-score [10]
GGAACGAGGGCAAGTTGATAGCTGAGTTTGATGG,0.775,0.137,-0.459,0.185,-0.455,1.59,0.992,1.03,0.138,0.467
ACTAGCAGGCCAAGTTTTGGTCACTCAAACAAAG,-0.294,-0.403,-0.274,-0.34,-0.558,-0.0813,-0.156,-0.261,-0.692,-0.457
GGAACGAGGGCAAGGTTGATAGCATCTGTCGACG,0.705,0.414,-0.458,0.32,-0.386,2.82,4.49,5.17,3.62,4.91
CCTGCTGGGCCAAAAAGGTCATTGATGCCGATAA,3.7,4.03,2.82,4.04,0.015,4.34,1.24,2.72,0.205,1.65
TTACCACGGTGAGCTGAGGTCGTTGATCCAACTC,0.647,0.233,-0.365,0.375,-1,0.798,-0.279,0.206,-0.397,-0.177
CGTGCAAGGTCAGCAGGTCAGTGAAAGCGACGTG,6.34,4.37,0.442,3.25,-0.32,5.48,4.89,4.92,1.7,3.51
CCTAGCAGGCCAGGGTCAATCAAGCATTTCGCTT,3.41,2.94,-0.348,3.36,-1.18,4.23,0.925,1.66,-0.329,0.705
TCATATAAGTAAATGCTAGGTGAAAGTCCGATCT,1.12,1.03,0.543,0.645,0.419,1.3,0.711,2.49,4.34,3.6
GCTTACGGGTCAACGGTTATAGCATGAATAGAAT,5.44,3.55,-0.033,3.68,-0.198,5.55,6.07,5.8,3.19,5.2
AACTCTAGGTAAGACTCAGTTCAGTGAAGAACGC,-0.314,-0.0738,0.141,-0.191,-0.311,0.00216,0.00417,-0.304,-0.237,-0.258
TTACTAAGGTGAAAGGTCGTTGATGCACGCCTTG,4.62,4.06,0.805,3.47,-0.065,5.91,9.26,8.57,8.09,9.29
CCTAGCAGGCCAGGGTCACTCAGGCATTTCGCTT,1.73,1.43,-0.738,1.49,-0.994,2.75,0.469,1.25,-0.561,0.308
GCTACTGGGGCATCAGCAGGTTACCATAACTTAA,-0.035,-0.127,-0.19,0.88,-0.858,1.74,2.37,2.01,0.134,1.34
ACAGACAGATGAGTGAAGGTAACTCAGCTGGACG,0.536,-0.0158,-0.336,-0.328,-0.174,-0.0253,0.883,0.561,0.259,0.0616
CCGACTGGGGCAAAGGTTACCATTCTCAGTACGA,1.49,1.29,-0.141,2.02,-0.949,5.42,11.2,9.61,8.44,11.7
CCTAGCTGGTCAGGAGGTCACACACCGGATATGA,3.53,3.73,1.44,3.21,0.171,4.14,2.84,3.59,1.08,2.74
CCTACTGGGCCATTCAGAGGTCATTGGTCATATG,2.52,4.22,7.04,3.5,0.551,3.65,2.66,3.38,1.1,2.4
GCGACTGGGGCAAAGCAGGTCACCATAAGGTTGG,0.839,1.93,-0.00602,1.53,-1.06,3.18,2.77,2.65,0.521,1.7
CATACTGGGCCACGAAAGGTCATTGATTCAGTGA,3.98,5.28,5.21,4.44,0.817,4.52,4.46,4.67,1.9,3.84
TCTAGTTGGTCACGGAGTTCACACACGACGGGTA,1.65,2.17,2.34,1.88,0.263,2.63,1.88,2.66,3.07,2.99
CGGCCTAGGTCAGGGCCAGTATAGGAGGAACGTT,1.39,0.731,-0.463,0.402,-1.29,1.83,0.691,0.462,-0.446,0.244
AGTCAAAGTTCATCTATGTAACGTAAGATATGCT,6.5,5.79,5.16,3.59,1.69,4.44,6.21,5.9,3.03,5.29
TGAATGAGGTTATAAGATCAAGGAACGTTGCAAA,1.48,1.44,-0.207,0.961,0.00759,3.01,1.79,2.39,1.08,1.89
CCTACTGGACCAAAAAGGTCATTGATGCCGATAA,3.74,4.82,4.22,4.55,1.28,4.55,2.13,3.38,1.31,2.53
CGAACGAGGGCATGAGTTGATAGCGAATGCCGAT,0.658,0.274,-0.522,-0.0069,-0.724,1.51,1.34,1.65,0.171,1.04
